An excerpt weighted towards active compounds, which were near 8.7% of everything screened.
G9a inh: qHTS Assay for Inhibitors of Histone Lysine Methyltransferase G9a; Histone-lysine N-methyltransferase EHMT2 (Homo sapiens), Q96KQ7; G9a H3K9 monomethylation, AlphaScreen, 2 h; Potency, µM (titrated, usually from 102 µM), for inactives: top-dose activity, negative = inhibition, most hits filed as inhibitors; 350,000 tested, 8.8% active; AID 504332, 2011; also: % is scaled to controls: 0 for no effect and ±100 for the full control effect; nearly all actives have a fitted effect of over 75% in size
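Enzyme 20 nM + cpd, 15 min RT; add b-H3K9 pep 500 nM / SAM 20 uM; 2 h RT; anti-H3K9me1 Ab 0.5 ug/mL + SA donor / anti-rabbit acceptor beads 20 ug/mL each, 10 min; AlphaScreen read.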
Sfp inh: qHTS Assay for Inhibitors of Bacillus subtilis Sfp phosphopantetheinyl transferase (PPTase) | 4'-phosphopantetheinyl transferase ffp (Bacillus subtilis), Q9F4F7 | Biochemical Sfp PPTase activity, qHTS | Potency, µM, without a hit: largest response in the series, negative = inhibition, most hits filed as inhibitors | 310,000 tested, 3.5% active;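 also: the enzyme is Sfp with the accession as filed and its product quenches rhodamine fluorescence; 0% = enzyme reaction without inhibitor and -100% = no enzyme wells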
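Reaction rates are the 30-min fluorescence difference (ex 525, em 598 nm) in wells containing 15 nM Sfp, 5 uM rhodamine-CoA and 12.5 uM BHQ-2-YbbR at pH 7.6 with 10 mM MgCl2.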
JMJD2A Tudor: qHTS Assay for Inhibitors of JMJD2A-Tudor Domain. AlphaScreen JMJD2A-Tudor / H3K4me3 peptide binding. Potency, µM (highest dose often 114 µM), without a hit: top-dose activity change, negative = inhibition, hits mostly inhibitors. 390,000 tested, 4.4% active. AID 504339, 2011; also: % is scaled to controls: 0 for no effect and ±100 for the full control effect; nearly all actives have a fitted effect of over 50% in size
BAZ2B block: qHTS Assay for Inhibitors of BAZ2B; AlphaScreen BAZ2B-H3K14Ac peptide displacement; Potency, µM (doses to about 114 µM), without a hit: top-dose activity change, negative = inhibition, usual class: inhibitors; 360,000 tested, 4.4% active; also: % is scaled to controls: 0 for no effect and ±100 for the full control effect; nearly all actives have a fitted effect of over 60% in size
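AlphaScreen luminescence quantifies BAZ2B engagement of H3K14Ac peptide; the protein and biotinylated peptide are both at 50 nM final, buffer PBS pH 7.4 with 0.01% Tween-20, all steps at room temperature.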
12-LOX inh: Primary qHTS assay for inhibitors of human arachidonate 12S-lipoxygenase (ALOX12): Round 2 | Polyunsaturated fatty acid lipoxygenase ALOX12 (Homo sapiens), P18054 | purified 12hLO, xylenol orange hydroperoxide absorbance | Potency, µM (doses to about 108 µM), without a hit: at the highest dose activity change, negative = inhibition, most hits filed as inhibitors | 580,000 tested, 1.1% active | AID 1671190, 2021; also: % is scaled to controls: 0 for no effect and ±100 for the full control effect
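Purified human 12hLO at 150 nM in 25 mM Hepes, 0.01% Triton X-100, pH 7.0, preincubated 15 min at room temperature with compound. Reaction started with 40 uM arachidonic acid, 30 min at room temperature. Hydroperoxide measured by Fe-xylenol orange, 573/405 nm absorbance ratio.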
HP1b chromo inh: HTS for Inhibitors of HP1-beta Chromodomain Interactions with Methylated Histone Tails; 390,000 tested, 0.56% active; AlphaScreen HP1-beta / biotin-H3K9me3 peptide binding; Chromobox protein homolog 1 (Homo sapiens), P83916; AID 540317, 2011; Potency, µM (highest dose often 114 µM), for the others: at the top dose activity change, negative = inhibition, usual class: inhibitors; also: nearly all actives have a fitted effect of over 70% in size
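Compound inhibition of the preformed complex between 50 nM HP1-beta and 50 nM biotinylated H3K9me3 peptide was read by AlphaScreen. Buffer was PBS pH 7.4 with 0.01% Tween-20. Incubations ran 30 min at room temperature, with 10 ug/mL donor/acceptor beads.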
The depositor's hits bear a star; ? = inconclusive; . = no result given; ! = not active in a repeat; [ ] = remark or other dose. Calls follow the shape of the dose curve; as a rule, active = well fitted curve in the direction sought with a large enough effect; inconclusive = small, poorly fitted or top-dose-only effect, or another doubt; inactive = no such curve, though single readings can be large; an effect the other way counts as inactive or inconclusive. Potency is read from the fitted curve at half-maximal effect.

SMILES	G9a inh	Sfp inh	JMJD2A Tudor	BAZ2B block	12-LOX inh	HP1b chromo inh
CC(C)c1nc2c(c(-c3ccc(Cl)cc3)n1)CN([S+](=O)([O-])c1cccc(C(F)(F)F)c1)CC2	.	.	.	.	55.9%	.
CCOC(=O)N1CCC(N2CCN(S(=O)(=O)c3ccc4ccccc4c3)CC2)CC1	8.91µM*	?	0.891µM*	?	?	?
Cn1c(SCc2cccc(Br)c2)nnc1-c1ccccn1	18.7%[12.7 µM]	3.9%	-2.4%	?	0.0%	30.7%
O=C(NNc1nc2c(F)cccc2s1)C1COc2ccccc2O1 (configuration not stated)	42.9%	0.9%	-2.8%	-1.4%	16.1%	35.1%
O=C(NCc1nnc2n1CCC2)c1ccc2nc(-c3ccc(F)cc3)cn2c1	.	.	.	.	52.6%	.
O=C(Nc1cccc2[nH]ncc12)NS(=O)(=O)c1ccccc1	39.8µM*	-14.6%	-4.7%	?	0.0%	37.5%
COc1ccc(/C=C/C(=O)Nc2cc(S(=O)(=O)N3CCOCC3)ccc2N2CCCC2)cc1OC	-27.8%	14.9%	-28.4%	?	3.0%	-9.2%
CCOc1ccc(CN(C)C(=O)c2nn(Cc3ccccc3)c(=O)c3ccccc23)cc1OC	.	.	.	.	-20.8%	.
Cc1cc(Br)ccc1NC(=O)CNC(=O)CCc1ncc(-c2ccc(F)cc2)o1	.	.	.	.	-18.8%	.
COc1ccc(-c2csc(NNC3=NCCCCC3)n2)cc1	10µM*	12.6µM*	?	?	?	?
[O-]/C(=C(\C(=S)NCc1ccc2c(c1)OCO2)[n+]1ccccc1)c1ccc(Cl)s1	28.2µM*	39.8µM*	-32.9%	44.7µM*	-19.2%	-9.7%
COc1ccc(C(=O)N=c2c(C#N)cc3c(=O)n4cccc(C)c4nc3n2Cc2ccco2)cc1	-7.1%	56.2µM*	.	-1.2%	.	.
N#Cc1c(SCc2ccccc2)cc(SCc2ccccc2)cc1SCc1ccccc1	.	.	.	.	-19.5%	.
COc1ccc2[nH]c3c(c2c1)CCN1C(=O)N([C@@H](C)C(=O)NCc2ccccc2)C(=O)[C@]31C	.	-1.6%	-28.6%	3.6%[57.1 µM]	11.4%	11.4%
CCN1CCN(c2ccc(S(=O)(=O)N3CCCCC3)cc2NC(=O)c2ccccc2)CC1	10µM*	.	-15.2%	-11.0%	?	21.3%
Cc1c(N2C(=O)/C(=C3\C(=O)N(CC(=O)O)c4ccccc43)SC2=S)c(=O)n(-c2ccccc2)n1C	.	?	-20.4%	79.4µM*	?	5.5%
COc1ccc(Nc2cc(C(=O)NCCCN3CCOCC3)c3ccccc3n2)cc1	-25.8%	5.2%	-31.9%	-29.8%	-0.6%	1.5%
Cc1cc(NC(=O)CS(=O)(=O)c2cn(Cc3cccc(F)c3)c3ccccc23)no1	14.1µM*	-9.8%	-28.8%	-34.8%	-25.0%	5.1%
Cc1ccc(NC(=O)CSc2ccccc2C(=O)Nc2ccc3c(c2)OCCCO3)cc1	.	.	.	.	10µM*	.
Cc1ccc(C23CC4CC(CC(C(=O)Nc5ccc(Cl)c(Cl)c5)(C4)C2)C3)cc1	.	.	.	.	-3.4%	.
O=S(=O)(NC1CC1)c1ccc(S(=O)(=O)N(Cc2ccccn2)C2CC2)cc1	70.8µM*	2.2%	-2.0%	-25.3%	12.3%	12.0%
COc1cccc(CN2CCCCC23Cc2ccccc2NC3=O)c1 (configuration not stated)	.	.	.	.	3.3%[176 µM]	.
O=C(O)CCOc1ccc(Cl)cc1	.	.	.	.	-9.2%	.
CSc1nnc(N2C(=O)C(O)=C(C(=O)c3ccc(C)o3)C2c2ccc(C)cc2)s1 (configuration not stated)	-3.5%[0.501 µM]	15.8µM*	-14.4%	?	?	1.8%
COc1ccc(C2Cn3nnc(-c4noc(-c5cccc(N(C)C)c5)n4)c3CO2)cc1 (configuration not stated)	.	.	.	.	29.0%	.
SMILES	G9a inh	Sfp inh	JMJD2A Tudor	BAZ2B block	12-LOX inh	HP1b chromo inh
O=C1N=C(N2CCCCC2)S/C1=C/C1=Cc2ccccc2OC1	?	-7.5%	0.0%	-7.3%	2.3%	16.7%
COc1cccc2c1C(=O)c1c(O)c3c(c(O)c1C2=O)CC(O)(C(C)=O)CC3OC1CC(O)C(O)C(C)O1 (configuration not stated)	.	.	?	.	2.6%	?
CCN1CC2(CCN(Cc3cnn(-c4ccc(F)cc4)c3)CC2)CC1=O	.	.	.	.	13.7%	.
O=C(Nc1ccc2ccccc2c1)C1CCCCC1	.	.	.	.	10.3%	.
CN(CC(=O)N1CCNCC(C(=O)O)C1)Cc1ccncc1 (configuration not stated)	.	.	.	.	23.6%	.
COc1ccc(CNc2cccc3[nH]c(C(F)(F)F)nc23)cc1OC	-29.1%[2.33 µM]	?	?	50.1µM*	?	-25.8%
CCCCN(CCCC)CCNC(=O)c1cc(-c2cccnc2)nc2ccc(S(=O)(=O)N3CCC(C)CC3)cc12	-22.7%[59 µM]	.	-11.2%	7.6%	-18.3%	50.6%
O=C(c1cccc(C(=O)N2CCN(Cc3ccccc3)CC2)c1)N1CCN(Cc2ccccc2)CC1	?	7.1%	-5.3%	-1.3%	1.1%	29.8%
Cc1nc(Cn2cnc3scc(-c4ccccc4)c3c2=O)no1	.	.	.	.	5.2%	.
N#C/C(=C\c1coc2ccccc2c1=O)C(N)=S	1.78µM*	-103.4%	-31.6%	?	?	?
COc1ccc(S(=O)(=O)Nc2nc3ccccc3nc2Nc2cccc(C(=O)O)c2)cc1	44.7µM*	16.0%	-6.0%	-18.9%[57.1 µM]	15.1%	53.5%
COc1ccc(CNC(=O)c2sc3nc4n(c(=O)c3c2C)CCCC4)cc1	14.1µM*	.	89.1µM*	44.7µM*	-7.5%	56.4%
O=S(=O)(Nc1ncccn1)c1ccc(NC(=S)Nc2ccccc2)cc1	.	-2.3%	-4.4%	-6.0%	-94.1%	24.2%
Cc1ccc(Cl)cc1N1CCN(C(=O)Cc2cn(C)c3ccccc23)CC1	12.6µM*	-11.7%	?	?	?	?
Cc1cc(C)c(NC(=O)CSc2ccc(-c3cccnc3)nn2)c(C)c1	24.8%	56.2µM*	-19.9%	-2.2%	58.2%	30.8%
CCOC(=O)C1CCCCN1Cc1ccc(F)cc1 (configuration not stated)	10µM*	-27.8%	4.47µM*	50.1µM*	?	?
Cn1c(=O)[nH]c(=O)c2c1nc(N1CCCC1)n2CC(O)COc1ccc(Cl)cc1 (configuration not stated)	.	.	.	.	1.9%	.
O=C(CSc1ccccn1)Nc1nc2ccccc2s1	13.0%[59 µM]	16.4%	0.7%	2.9%	?	33.2%
CCCc1cc(-c2n[nH]c(=S)n2CC)cs1	?	-0.2%	3.55µM*	-36.9%	?	-19.7%
O=C(CC1C(=O)NCCN1Cc1ccccc1C(F)(F)F)NC1CCCCCC1 (configuration not stated)	44.7µM*	-4.4%	-22.6%	-8.0%[57.1 µM]	-3.0%	49.6%

Source: PubChem
